# Experimental data taken from PubChem BioAssay (NCATS).
# Values joined by “and” are separate entries in the source; they are usually repeats but may differ in a detail not shown here. Equal entries are not always repeated. Results filed as inconclusive are left out. Entries that show only a call come without a potency. Unmarked numbers belong to inactive results. Active and inactive are the calls of the source. Unless noted, calls follow the shape of the dose curve; as a rule, active = well fitted curve in the direction sought with a large enough effect; inconclusive = small, poorly fitted or top-dose-only effect, or another doubt; inactive = no such curve, though single readings can be large; an effect the other way counts as inactive or inconclusive.
# How the values were obtained:
# [1] = Primary qHTS for inhibitors of nuclear receptor binding SET domain protein 2 (NSD2) in an isogenic RCH-ACV NSD2 p.E1099K mutant (9B) (AID 1645876); details: RCH-ACV NSD2 E1099K (9B) viability, CellTiter-Glo, 72 h; series mostly up to 44.9 µM; also: nearly all actives have a fitted effect of over 70% in size; also: potency is read from the fitted curve at half-maximal effect
# [2] = Primary qHTS for inhibitors of nuclear receptor binding SET domain protein 2 (NSD2) in an RCH-ACV wild type WT cells (2C) (AID 1645877); details: RCH-ACV (leukaemia line) NSD2 WT (2C) viability, CellTiter-Glo, 72 h; series mostly up to 44.9 µM; also: nearly all actives have a fitted effect of over 70% in size; also: potency is read from the fitted curve at half-maximal effect
# [3] = Primary qHTS for small molecule stabilizers of the endoplasmic reticulum resident proteome: Secreted ER Calcium Modulated Protein (SERCaMP) assay (AID 1508630); details: SH-SY5Y GLuc-SERCaMP (Gaussia luciferase released on ER calcium loss) secretion, thapsigargin, luminescence; series mostly up to 38.4 µM
# Summary of the method: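 GLuc-SERCaMP-expressing SH-SY5Y cells, pretreated 16 h with compound, are challenged with thapsigargin to empty ER calcium stores; after 4 h, coelenterazine is added directly to the medium and luminescence is imaged.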
# [4] = target: Cytochrome P450 2D6 (Homo sapiens) (UniProt P10635); experiment: Cytochrome P450 family 2 subfamily D member 6 (CYP2D6) small molecule antagonists: luciferase biochemical (cell-free) qHTS assay (AID 1645840; active = well fitted curve in the direction sought with a large enough effect in the repeat runs; an effect the other way counts as inactive or inconclusive; also: nearly all actives have a fitted effect of over 55% in size; also: potency is read from the fitted curve at half-maximal effect); details: P450-Glo CYP2D6 enzyme, luciferin luminescence, 1 h; series mostly up to 57.4 µM
# Chain of Cytochrome P450 2D6 (Homo sapiens) (P10635 whole entry, looked up): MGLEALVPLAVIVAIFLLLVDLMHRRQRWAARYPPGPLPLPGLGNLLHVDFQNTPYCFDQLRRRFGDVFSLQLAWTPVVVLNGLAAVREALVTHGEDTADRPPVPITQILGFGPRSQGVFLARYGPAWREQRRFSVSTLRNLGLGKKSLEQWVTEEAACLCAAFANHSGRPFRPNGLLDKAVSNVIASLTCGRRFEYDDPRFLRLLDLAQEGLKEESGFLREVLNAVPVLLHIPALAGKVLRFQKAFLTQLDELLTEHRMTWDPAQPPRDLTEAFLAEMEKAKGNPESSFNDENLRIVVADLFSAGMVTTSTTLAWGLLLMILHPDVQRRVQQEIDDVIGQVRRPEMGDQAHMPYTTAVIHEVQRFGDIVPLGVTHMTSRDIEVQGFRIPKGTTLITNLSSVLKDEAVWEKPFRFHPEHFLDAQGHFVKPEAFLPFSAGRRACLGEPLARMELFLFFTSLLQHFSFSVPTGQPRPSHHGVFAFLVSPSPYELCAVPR
# Summary of the method: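 P450-Glo luminescent screen: recombinant CYP2D6 enzyme–proluciferin substrate mix preincubated with compound 10 min at room temperature, then NADPH regeneration added for 1 h at room temperature. Detection reagent added for 20 min; luciferin light read as relative luminescence units.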
# [5] = target: Cytochrome P450 2C9 (Homo sapiens) (UniProt P11712); experiment: Cytochrome P450 family 2 subfamily C member 9 (CYP2C9) small molecule antagonists: luciferase biochemical (cell-free) qHTS assay (AID 1645842; active = well fitted curve in the direction sought with a large enough effect in the repeat runs; an effect the other way counts as inactive or inconclusive; also: nearly all actives have a fitted effect of over 55% in size; also: potency is read from the fitted curve at half-maximal effect); details: P450-Glo CYP2C9 enzyme assay, luciferin luminescence; series mostly up to 57.4 µM
# Chain of Cytochrome P450 2C9 (Homo sapiens) (P11712 whole entry, looked up): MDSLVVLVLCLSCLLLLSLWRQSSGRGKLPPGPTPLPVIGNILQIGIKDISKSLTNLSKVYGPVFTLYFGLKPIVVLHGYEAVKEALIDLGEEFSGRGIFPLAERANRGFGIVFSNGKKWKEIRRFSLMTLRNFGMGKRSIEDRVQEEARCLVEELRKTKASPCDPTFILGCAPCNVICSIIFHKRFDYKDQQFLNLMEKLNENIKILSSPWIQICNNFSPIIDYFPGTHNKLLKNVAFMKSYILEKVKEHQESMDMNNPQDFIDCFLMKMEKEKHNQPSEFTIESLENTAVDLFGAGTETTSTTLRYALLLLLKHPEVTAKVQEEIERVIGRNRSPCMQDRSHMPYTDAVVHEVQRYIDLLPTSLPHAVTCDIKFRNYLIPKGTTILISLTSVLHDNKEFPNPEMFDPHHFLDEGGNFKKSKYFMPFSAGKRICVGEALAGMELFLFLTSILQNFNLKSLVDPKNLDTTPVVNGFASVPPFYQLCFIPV
# Summary of the method: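 Luminescence, after 20 min with luciferin detection reagent, reflected CYP2C9 turnover during a 1 h NADPH-driven reaction at 37C. Enzyme-substrate mix contained 0.4% bovine serum albumin and was preincubated with compound 10 min at room temperature.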
# [6] = target: Rap guanine nucleotide exchange factor 3 (Homo sapiens) (UniProt O95398); experiment: Confirmatory qHTS for antagonist of cAMP-regulated guanine nucleotide exchange factor 3 (EPAC1) (AID 1645880); details: EPAC1 Rap1B-BODIPY-GDP exchange, fluorescence; series mostly up to 115 µM; also: nearly all actives have a fitted effect of over 55% in size
# Chain of Rap guanine nucleotide exchange factor 3 (Homo sapiens) (O95398 whole entry, looked up): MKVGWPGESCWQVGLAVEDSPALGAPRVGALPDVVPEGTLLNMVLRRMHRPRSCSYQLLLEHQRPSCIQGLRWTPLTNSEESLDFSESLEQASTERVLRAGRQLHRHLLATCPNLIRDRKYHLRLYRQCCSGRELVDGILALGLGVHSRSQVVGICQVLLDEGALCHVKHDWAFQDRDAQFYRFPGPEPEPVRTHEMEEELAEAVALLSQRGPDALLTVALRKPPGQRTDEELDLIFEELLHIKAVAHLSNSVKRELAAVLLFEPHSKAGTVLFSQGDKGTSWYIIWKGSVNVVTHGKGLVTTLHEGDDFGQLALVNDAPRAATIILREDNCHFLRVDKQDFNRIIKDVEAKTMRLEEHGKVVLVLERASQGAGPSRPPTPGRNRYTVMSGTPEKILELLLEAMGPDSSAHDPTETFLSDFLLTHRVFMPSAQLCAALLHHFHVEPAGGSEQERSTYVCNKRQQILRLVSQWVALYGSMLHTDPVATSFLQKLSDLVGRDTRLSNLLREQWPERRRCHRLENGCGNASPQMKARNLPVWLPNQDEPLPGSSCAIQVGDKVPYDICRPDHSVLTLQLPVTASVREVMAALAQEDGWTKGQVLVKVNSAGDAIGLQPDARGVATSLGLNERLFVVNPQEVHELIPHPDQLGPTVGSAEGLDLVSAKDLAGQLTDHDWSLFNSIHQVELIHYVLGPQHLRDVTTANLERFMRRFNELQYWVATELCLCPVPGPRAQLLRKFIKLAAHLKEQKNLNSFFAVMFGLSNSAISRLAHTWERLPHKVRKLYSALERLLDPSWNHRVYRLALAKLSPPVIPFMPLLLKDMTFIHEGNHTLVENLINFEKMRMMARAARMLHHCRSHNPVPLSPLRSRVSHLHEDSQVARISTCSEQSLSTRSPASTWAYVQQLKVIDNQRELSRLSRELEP
# Summary of the method: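 Nucleotide exchange uses 100 nM EPAC1, 250 nM RAP1B-BODIPY-GDP and 50 uM GDP, with compounds in a concentration-titration series. After 5 min at room temperature, fluorescence (480 nm ex/540 nm em) is read every 5 min for 30 min. Data are normalized to control ATA and DMSO.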
# [7] = A High-Content qHTS Against Drug Library for the Identification of Small Molecules that Inhibit DYT1 Early Onset Primary Dystonia-Associated Cell Pathology (AID 1645839; calls by dose curve); details: HEK293 Flp-In EGFP-delE TorsinA, punctate imaging, 48 h; series mostly up to 46.1 µM
# Summary of the method: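 In this high-content image screen, delE TorsinA mislocalization in inducible Flp-In 293 cells is scored as %pathology, with cell count serving as the counterscreen. Compound exposure lasts 48 h under tetracycline induction in reduced-serum medium.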
compound,measurement,setting,value
COc1ccc(Cn2ccc3ccc(C(=O)NO)cc32)cc1,Potency,[1],9.16 µM (active) and 13.2 µM (active)
same,Potency,[2],16.3 µM (active) and 8.33 µM (active)
CN1CC(=O)NC1=NC(=O)Nc1cccc(Cl)c1,Potency,[1],inactive
same,Potency,[2],inactive
N#CC(c1ccc(Cl)cc1)c1c(Cl)cc(-n2ncc(=O)[nH]c2=O)cc1Cl (stereo unspecified),Potency,[3],inactive
same,Potency,[2],inactive
O=C(NC[C@H](O)CO)c1ccncc1Nc1ccc(I)cc1F,Potency,[3],inactive
same,Potency,[2],16.6 µM (active)
c1cc(OCCN2CCCCC2)cc(-c2n[nH]c3ccc(-c4ncn[nH]4)cc23)c1,Potency,[4],15.1 µM (active)
same,Potency,[1],16.6 µM (active)
same,Potency,[2],13.2 µM (active)
CC(C)(CO)[C@@H](O)C(=O)NCCC(=O)O,Potency,[1],inactive
Cc1nc2c([nH]1)CCN(C(=O)c1ccc(NC(=O)c3ccccc3-c3ccccc3)cc1)c1ccccc1-2,Potency,[4],4.77 µM (active)
same,Potency,[5],inactive
COc1ccc(-c2nc3ccc(C4=NNC(=O)CC4C)cc3[nH]2)cc1 (stereo unspecified),Potency,[4],inactive
same,Potency,[1],9.44 µM (active) and 14.8 µM (active)
same,Potency,[2],5.96 µM (active) and 11.8 µM (active)
CN(C)S(=O)(=O)c1ccc2c(c1)C(=Cc1cc3c([nH]1)CCCC3)C(=O)N2,Potency,[3],inactive
same,Potency,[2],2.95 µM (active)
CN(C)N=Nc1nc[nH]c1C(N)=O,Potency,[1],2.95 µM (active)
same,Potency,[2],3.72 µM (active)
COc1cccc(OC)c1-c1cc(C(=O)NC2(C(=O)O)C3CC4CC(C3)CC2C4)nn1-c1ccnc2cc(Cl)ccc12 (stereo unspecified),Potency,[3],inactive
same,Potency,[2],inactive
CC1=C(C(=O)Nc2cc3cn[nH]c3cc2F)C(c2ccc(C(F)(F)F)cc2)CC(=O)N1 (stereo unspecified),Potency,[5],19 µM (active)
CCCC1OC2C[C@@H]3[C@H]4CCC5=CC(=O)C=C[C@]5(C)[C@H]4C(O)C[C@]3(C)[C@]2(C(=O)CO)O1 (stereo partly specified),Potency,[3],inactive
same,Potency,[2],0.0053 µM (active)
CCCCc1ccc(NS(=O)(=O)c2ccc(C)c(C(=O)N3CCN(c4cccc(C)c4C)CC3)c2)cc1,Potency,[3],inactive
same,Potency,[2],inactive
C[C@]12CC[C@@H]3c4ccc(O)cc4CC[C@H]3[C@H]1[C@@H](O)[C@@H](O)[C@H]2O,Potency,[3],inactive
same,Potency,[2],inactive
Nc1ccn([C@@H]2O[C@H](CO)[C@@H](O)[C@H]2O)c(=O)n1,Potency,[3],inactive
same,Potency,[2],inactive
Cc1cc(NC(=O)Nc2ccc(N(C)C)cc2)c2cc(F)cc(F)c2n1,Potency,[1],inactive
COc1nccc(-c2c(-c3ccc(F)cc3)ncn2C2CCNCC2)n1,Potency,[3],inactive
same,Potency,[2],18.6 µM (active)
Cc1nc(C(=O)NCC(=O)O)c(O)c2ccc(Oc3ccccc3)cc12,Potency,[4],inactive
same,Potency,[1],inactive
Cc1cc2nc3c(=O)[nH]c(=O)nc-3n(CC(O)C(O)C(O)CO)c2cc1C (stereo unspecified),Potency,[1],inactive
same,Potency,[6],inactive
O=C(NCCCCN1CCOCC1)c1cc2ccccc2o1,Potency,[1],inactive
same,Potency,[2],inactive
NS(=O)(=O)c1cc(Cl)c(Cl)c(S(N)(=O)=O)c1,Potency,[4],inactive
same,Potency,[1],inactive
same,Potency,[2],inactive
OC[C@H]1O[C@@H](OCCc2ccc(O)cc2)[C@H](O)[C@@H](O)[C@H]1O,outcome,[7],inactive
same,Potency,[4],inactive
same,Potency,[5],inactive
N#CC(c1ccnc(NCCc2cccnc2)n1)c1nc2ccccc2s1 (stereo unspecified),Potency,[1],14.8 µM (active)
same,Potency,[2],14.8 µM (active)
CCCCCCCCCCCCCC(=O)N[C@H](CO)[C@H](O)c1ccc([N+](=O)[O-])cc1,Potency,[3],inactive
same,Potency,[2],inactive
CN1CCc2c(n(Cc3ccc(C(=O)NO)cc3)c3ccccc23)C1,Potency,[4],6.74 µM (active)
same,Potency,[1],18.3 µM (active) and 16.6 µM (active)
same,Potency,[2],14.5 µM (active) and 18.6 µM (active)
O=C(O)CCNc1cc(N2CCc3ccccc3CC2)nc(-c2ccccn2)n1,"activity change, negative = inhibition",[4],10.8% [at 11.5 µM]
same,Potency,[1],inactive
same,Potency,[2],inactive
CCCCC(F)(F)[C@@]1(O)CC[C@H]2[C@H](CC(=O)[C@@H]2CCCCCCC(=O)O)O1,Potency,[2],inactive
O=C(CCCN1CCN(c2ccc(F)cc2)CC1)NC1c2ccccc2CSc2ccccc21 (stereo unspecified),Potency,[4],4.36 µM (active)
CCCCC(C)(C)[C@H](O)C=C[C@H]1[C@H](O)CC(=O)[C@H]1CC=CCCCC(=O)O,Potency,[1],inactive
same,Potency,[2],inactive
NC[C@H]1O[C@H](O[C@@H]2[C@@H](O)[C@@H](O[C@H]3O[C@H](CO)[C@@H](O)[C@H](N)[C@@H]3O)[C@H](N)C[C@@H]2N)[C@H](O)[C@@H](O)[C@H]1O,Potency,[1],inactive
same,Potency,[2],inactive
COc1ccc(C=CC(=O)Nc2ccccc2C(=O)O)cc1OC,Potency,[4],inactive
same,Potency,[5],16.9 µM (active)
Cc1cccc(-c2[nH]c(C(C)(C)C)nc2-c2ccc3c(c2)OCO3)n1,Potency,[1],4.61 µM (active) and 4.17 µM (active)
same,Potency,[2],4.11 µM (active) and 4.17 µM (active)
COc1ccc2c(c1)c(C1=C(c3c[nH]c4ccccc34)C(=O)NC1=O)cn2CCCN(C)C,Potency,[1],7.42 µM (active)
same,Potency,[2],6.61 µM (active)
c1ccc(CNc2nc(N3CCOc4ccccc43)nc3c2CCCC3)cc1,Potency,[4],3.01 µM (active)
same,Potency,[5],1.9 µM (active)
